EBV gp42 inh = Epstein-Barr virus gp42 inhibitors, primary screen, biochemical, uHTS, fluorescence polarization | Glycoprotein 42 (Epstein-Barr virus (strain AG876)), Q1HVG2 | Fluorescence polarization binding assay, mP read-out | inhibition, % (tested at 21.74 µM) | 0.42% of 220,000 active | AID 1085, 2008; in the data active = inhibition above about 50%
Bcl-xL primary = inhibitors of human Bcl-xL, primary screen, biochemical, fluorescence polarization, HTS. Bcl-2-like protein 1 (Homo sapiens), Q07817. GST-Bcl-xL / FITC-Bim BH3 peptide fluorescence polarization. inhibition, % at 10.9 µM. 0.7% of 320,000 active;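 active = inhibition above the mean of all tested compounds plus 3 SD, cutoff set per campaign, cut at about 30% in these data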;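 also: 0% = DMSO wells and 100% = unlabeled Bim-BH3 peptide competitor; inhibitors lower millipolarization by displacing the labeled peptide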
MEX-5 binding = MEX-5 zinc finger RNA-binding disruptors – biochemical, C. elegans, fluorescence polarization, MLPCN library, primary screen. Zinc finger protein mex-5 (Caenorhabditis elegans), Q9XUB2. MEX-5/FITC-TCR2 RNA binding; hits give low values. activity score (negative = inhibition of binding), % at 10 µM. 0.38% of 300,000 active. AID 1832, 2009;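 active = inhibition past about -25% in most replicates, and total fluorescence under double the plate's negative control median, limit read from the data; inconclusive = replicates evenly split on the limit, or fluorescence at least double controls; inactive = too little inhibition in most replicates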;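 also: 0% = DMSO and -100% = 5 µM competing unlabeled TCR2 RNA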
GLD-1 TGE inh = GLD-1/TGE RNA complex disruptors, primary screen, biochemical, fluorescence polarization; Female germline-specific tumor suppressor gld-1 (Caenorhabditis elegans), Q17339; inhibition, % at 5.96 µM; 0.44% of 320,000 active; purified GLD-1 + fluorescein TGE RNA; AID 2280, 2010;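 active = percent inhibition above a per-plate cutoff, the plate mean of test compounds plus 3 SD, cut at about 30% in these data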;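 also: 0% = DMSO wells with GLD-1 and probe and 100% = wells lacking GLD-1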
MCL1-BIM inh = inhibitors of MCL1 binding to BIM-BH3, primary screen, biochemical, fluorescence polarization | 0.68% of 320,000 active | GST-MCL1 / FITC-Bim-BH3 fluorescence polarization | Induced myeloid leukemia cell differentiation protein Mcl-1 (Homo sapiens), Q07820 | inhibition, % at 10.9 µM;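 active = inhibition above the mean inhibition of all tested compounds plus 3 SD, set per campaign, cut at about 40% in these data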;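 also: 0% = DMSO wells and 100% = unlabeled Bim-BH3 peptide control; higher means more loss of mP so more displacement of Bim peptide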
Target sequence (Q07820 whole entry, looked up): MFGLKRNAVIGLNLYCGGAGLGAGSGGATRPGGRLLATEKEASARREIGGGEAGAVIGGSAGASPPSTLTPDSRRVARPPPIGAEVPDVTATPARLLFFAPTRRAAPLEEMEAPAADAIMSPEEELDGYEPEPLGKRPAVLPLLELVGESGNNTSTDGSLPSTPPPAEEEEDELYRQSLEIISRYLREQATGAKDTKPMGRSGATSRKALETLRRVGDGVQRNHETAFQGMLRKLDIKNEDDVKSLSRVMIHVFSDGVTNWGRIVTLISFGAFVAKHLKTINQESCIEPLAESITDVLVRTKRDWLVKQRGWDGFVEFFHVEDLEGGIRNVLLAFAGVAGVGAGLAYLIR
An asterisk follows results filed as active; ? = inconclusive; · = no result given; + = active, no number. Most compounds without a hit are left out; they make up all but 1.3% or so of the library.

SMILES	EBV gp42 inh	Bcl-xL primary	MEX-5 binding	GLD-1 TGE inh	MCL1-BIM inh
Clc1cc(Cl)c2nc(N3CCCCC3)sc2c1	-21	-3	-1	3	-2
OCCCc1nc2n(n1)C(c1cccs1)C=C(c1ccccc1)N2 (centres undefined)	142*	177*	?	154*	+
CN1C=C/C(=C\c2cc[n+](C)c3ccccc23)c2ccccc21	-11	·	-67*	·	·
O=C(CN1C(=O)CSc2ccc(S(=O)(=O)N3CCOCC3)cc21)NCc1ccc(Cl)cc1	·	3	-2	2	0
CCOC(=O)c1ccc(CNC(=O)C2CCC(=O)N(CCc3ccccc3)C2)o1 (centres undefined)	·	10	-1	0	-2
CCCN1C(=O)/C(=c2\sc3nc(=O)c(Cc4ccc(C)cc4)nn3c2=O)c2ccccc21	-8	10	1	-2	17
O=C1c2cccc3c([N+](=O)[O-])ccc(c23)C(=O)N1c1nccs1	18	31*	-1	25	28
Cc1cccc[n+]1C1C(c2ccc([N+](=O)[O-])cc2)C(C#N)=C(C(=C=[N-])C#N)NC1(O)C1CC1 (centres undefined)	-23	31*	-6	19	25
COc1ccc(C(=O)c2c(N)sc3c2CCN(C)C3)cc1	·	33*	-20	-2	32
CCOC(=O)c1cccc(NC(=O)C2(S(=O)(=O)c3ccc(C)cc3)CC2)c1	-6	1	0	6	0
CCOc1ccc(-c2c(C#N)c(N)nc3sc(C(=O)c4ccccc4)c(N)c23)cc1	70*	3	?	4	2
CCN(CC)S(=O)(=O)c1ccc(NN=C2CCN(C)CC2)c([N+](=O)[O-])c1	-9	8	-5	-3	6
COc1cc(/C=C/C(=O)N2CCCC2)cc(OC)c1OC	-4	7	1	8	4
CN(C)[C@@H]1C(=O)C(C(=O)NCN2CCCC2)=C(O)[C@@]2(O)C(=O)C3=C(O)c4c(O)cccc4[C@@](C)(O)C3CC12 (some centres undefined)	71*	·	·	·	·
COc1cccc(NC(=O)CSc2nc3scc(C)c3c(=O)[nH]2)c1	·	3	-1	6	1
COc1cccc(CNC(=S)Nc2cc(OC)ccc2OC)c1	3	2	-1	4	5
CC1(OC(=O)c2ccc(Cl)nc2)C(=O)C=C2C=C3CCCN3C=C2C1=O (centres undefined)	13	13	·	12	26
CSc1c(C#N)c(N)nc2sc(C(=O)c3ccc(Cl)c(Cl)c3)c(N)c12	76*	8	?	-4	0
Oc1ccc(-c2cn3ccccc3n2)cc1O	·	21	-28*	10	30
COc1ccc(/C=c2\sc3nc(=O)c(C)nn3c2=O)c(OC)c1	-136	-14	-40*	-5	-22
CCN1CCN(C(=O)c2ccc3c(=O)n(Cc4ccccc4OC)c(=S)[nH]c3c2)CC1	-12	-2	-29*	4	-4
COc1ccc(OC)c(C2C(C(C)=O)=C(O)C(=O)N2Cc2cccnc2)c1 (centres undefined)	-14	1	0	-2	2
CNC(=O)/C(C#N)=C/c1c(N(Cc2ccccc2)Cc2ccccc2)nc2c(C)cccn2c1=O	-26	154*	1	5	0
O=C(O)COn1c(-c2ccccc2)nc2ccc([N+](=O)[O-])cc21	73*	17	-1	10	35
CN1CCN(S(=O)(=O)c2cccc(C(=O)Nc3ccc(Br)cc3Br)c2)CC1	·	5	0	0	9
CCn1c(C)nc2cc(N)ccc21	-24	3	-51*	-1	7
COc1ccc(C(C(=O)NC2CCCC2)N(C(=O)c2ccoc2C)c2ccccc2)cc1 (centres undefined)	-1	-1	3	0	-6
CN1CCc2c(sc(N)c2C(=O)O)C1	9	31*	-9	13	29
Cc1ccc(C(=O)/C=C/Nc2cccc(O)c2)cc1	-12	40*	-2	13	40*
COc1cc(N2CCCC2)ccc1C=O	-10	7	0	2	0
